We go through 83 compounds from publication PMC4336329 (PLoS ONE, 2015).

Hit rate of the full screen: of about 310,000 compounds, about 14,000 (4.5%) showed an effect of 50% or more. The effect is printed as a negative number. The sample as a whole holds a higher share of strong results than the screen did.
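Also: peak tail current of the secondary pulse compared with the same well before compound.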

This experiment deals with human ether-à-go-go-related gene (hERG) potassium channel (human, UniProt Q12809). Kind of experiment: primary screen, population patch clamp on CHO cells stably expressing hERG; higher = less effect of the substance.
Chain of human ether-à-go-go-related gene (hERG) potassium channel (Q12809 whole entry, looked up): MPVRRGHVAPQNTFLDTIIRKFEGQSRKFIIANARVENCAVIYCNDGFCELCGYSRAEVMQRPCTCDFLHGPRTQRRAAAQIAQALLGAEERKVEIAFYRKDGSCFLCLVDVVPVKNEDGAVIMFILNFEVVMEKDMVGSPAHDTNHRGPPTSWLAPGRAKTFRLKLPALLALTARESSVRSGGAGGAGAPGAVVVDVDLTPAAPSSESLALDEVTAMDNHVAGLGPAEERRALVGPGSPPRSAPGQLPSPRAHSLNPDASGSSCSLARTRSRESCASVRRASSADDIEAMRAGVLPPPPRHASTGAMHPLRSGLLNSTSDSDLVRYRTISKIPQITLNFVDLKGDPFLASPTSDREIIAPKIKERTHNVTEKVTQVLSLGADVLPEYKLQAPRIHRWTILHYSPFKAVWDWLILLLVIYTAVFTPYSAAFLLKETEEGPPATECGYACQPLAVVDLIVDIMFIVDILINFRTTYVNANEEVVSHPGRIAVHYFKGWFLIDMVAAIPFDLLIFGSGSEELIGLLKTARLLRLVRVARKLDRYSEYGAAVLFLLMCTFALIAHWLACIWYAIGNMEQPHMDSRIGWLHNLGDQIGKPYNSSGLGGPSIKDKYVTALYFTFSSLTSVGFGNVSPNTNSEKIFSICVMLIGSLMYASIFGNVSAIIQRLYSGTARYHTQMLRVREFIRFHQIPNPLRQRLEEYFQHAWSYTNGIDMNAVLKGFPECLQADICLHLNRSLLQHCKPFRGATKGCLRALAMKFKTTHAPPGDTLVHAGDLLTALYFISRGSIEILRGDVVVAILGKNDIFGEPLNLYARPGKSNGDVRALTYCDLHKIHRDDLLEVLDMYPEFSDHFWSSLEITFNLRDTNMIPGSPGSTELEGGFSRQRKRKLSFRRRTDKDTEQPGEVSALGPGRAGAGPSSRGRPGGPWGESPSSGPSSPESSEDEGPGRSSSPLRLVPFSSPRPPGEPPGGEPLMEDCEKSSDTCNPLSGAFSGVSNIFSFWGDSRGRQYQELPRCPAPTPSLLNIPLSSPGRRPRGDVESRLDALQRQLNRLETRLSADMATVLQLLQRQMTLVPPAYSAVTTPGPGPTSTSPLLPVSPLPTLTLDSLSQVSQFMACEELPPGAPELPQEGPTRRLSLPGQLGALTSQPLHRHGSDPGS
`CCn1nc(C)c(Br)c1C(=O)Sc1ccccc1Cl`: the “hERG current change (%, negative = inhibition) at 10uM” value was 21.2%. For `COCCN(Cc1cc2c(C)cc(C)cc2nc1Cl)C(=O)c1ccccc1F` the value was 44.3%; for `O=C(COc1ccc2c3c(c(=O)oc2c1)CCCC3)NC(Cc1ccc(Cl)cc1)C(=O)O` (centres unmarked), 5.92%; for `O=C(Cc1ccccc1[N+](=O)[O-])Nc1ccccc1C(=O)N1CCCC1`, 23.2%.

Take `CCCN(CC(=O)Nc1ccccc1C)C(=O)c1ccc(N2CCOCC2)c([N+](=O)[O-])c1`: the “hERG current change (%, negative = inhibition) at 10uM” value was -70.3%. Consider `O=C(NCC1CCN(Cc2ccc(F)cc2)CC1)Nc1cc(F)ccc1F`, for which the “hERG current change (%, negative = inhibition) at 10uM” value was -65.1%. The same measure for `CC(=O)c1ccccc1NS(=O)(=O)c1c(C)nn(-c2ccccc2)c1C`: 3.03%; for `O=C(NCC(=O)N1CCCCCC1)c1ccc(Br)cc1`: -7.84%; for `COc1ccc(N2CC(C(=O)Nc3nc4ccc(S(C)(=O)=O)cc4s3)CC2=O)cc1` (centres unmarked): 3.32%. The same measure for `O=C(NC(=S)NCCCN1CCOCC1)c1ccc([N+](=O)[O-])cc1`: -33.4%; for `CN1CCN(C(=O)c2cc3c(=O)n4ccccc4nc3s2)CC1`: -2.57%; for `CCC(C)n1c(-c2ccco2)nc2nc3ccccc3nc21` (centres unmarked): -3.86%. For `CC1(C)CC(=O)C(C=NCC(N)=O)=C(O)C1` the value was -19.5%; for `CCOC(=O)c1c(CN(C)C)oc2cc(CN(C)C)c(O)c(CSc3ccccc3)c12.Cl`, -19.3%; for `CCN(Cc1ccccc1)C(=O)Cn1cnc2c1c(=O)n(C)c(=O)n2C`, -16.1%.

For `CN1CCN(C(=O)c2cnn(-c3ccccc3)c2NC(=O)c2ccc([N+](=O)[O-])cc2)CC1`, the “hERG current change (%, negative = inhibition) at 10uM” value is on record as -51.6%. The same measure for `CC(C)C(=O)N1CCN(c2ccccc2NC(=O)Cc2ccc(Cl)cc2)CC1`: -69.7%. The same measure for `CCC(=O)N1N=C(c2ccc(C)o2)CC1c1ccc(Br)cc1` (centres unmarked): -23.4%; for `Nc1nonc1-n1nnc(C(=O)N/N=C/c2cccc(Cl)c2)c1CN1CCCCCC1`: 18.4%; for `O=C1C=C(Nc2ccc(O)cc2)C(=O)c2ccccc21`: 4.35%. For `O=c1[nH]n2cc(-n3cc([N+](=O)[O-])cn3)cnc2c1Br` the value was 10.6%; for `Cc1cc[n+](CC(=O)c2cccc([N+](=O)[O-])c2)c2ccccc12.[Br-]`, -58.8%; for `COc1cc(/C=N/Nc2nc(N3CCCC3)nc(N3CCCC3)n2)ccc1O`, -37.7%.

For the compound `CC(C)(Oc1ccc(Cl)cc1)C(=O)NC1CC1`, the “hERG current change (%, negative = inhibition) at 10uM” value is given as 1.41%. The same measure for `Cc1cc(=O)[nH]c(SCc2nc3ncccn3c2Br)n1`: 14.6%. The same measure for `Br.C=CCn1c(=N)n(CC(=O)c2cccc([N+](=O)[O-])c2)c2ccccc21`: -56.7%; for `CC(C)OCCCNC(=O)c1cccs1`: -9.39%. For `CCCCOc1ccc(CSC(=N)N)cc1[N+](=O)[O-].Cl` the value was -64.1%; for `CCOC(=O)c1cnc(-n2nc(C)cc2C)nc1Oc1ccc(C#N)cc1`, 21.3%. For `CCCc1cc(=O)oc2cc(C)cc(OCC(=O)Nc3ccccn3)c12`, the “hERG current change (%, negative = inhibition) at 10uM” value worked out at 13.2%. The same measure for `CC(C)OC(=O)c1ccc(OC(=O)c2cccnc2)cc1`: 12.5%; for `O=C(NC1CCN(C(=O)Nc2cccc(Cl)c2)CC1)c1ccccc1`: 1.02%. With `O=C(O)CN1C(=O)/C(=C\c2cc([N+](=O)[O-])ccc2OCc2ccccc2Cl)SC1=S`, the “hERG current change (%, negative = inhibition) at 10uM” value is on record as 29.4%. The same measure for `CCN(CC)S(=O)(=O)c1ccc(N2CCOCC2)c(NC(=O)c2ccccc2)c1`: -25.6%. The same measure for `Cn1cnc([N+](=O)[O-])c1NCc1ccccc1`: 10.3%; for `CN1CCN(S(=O)(=O)c2ccc(N(C)Cc3ccc(OC(F)F)cc3)c([N+](=O)[O-])c2)CC1`: -60.8%; for `O=C(O)C(=O)O.O=C(c1ccccc1)c1ccc(OCCOCCN2CCN(Cc3ccccc3)CC2)cc1`: -78.9%. The same measure for `O=C(C1COc2ccccc2O1)N1CCN(c2ccccc2Cl)CC1` (centres unmarked): 1.69%.

`O=C(Cc1ccccc1)Nc1cccc(-c2nc3ncccc3o2)c1`: the “hERG current change (%, negative = inhibition) at 10uM” value is listed as 13.6%. The same measure for `COc1ccc(S(=O)(=O)N2CCC(C(=O)N3CCc4ccccc4C3)CC2)cc1OC`: -27.4%; for `COc1ccc(-n2nc3c(N4CCC(C(=O)NC5CCCCC5)CC4)nnc(C)c3c2C)cc1`: -5.39%. The same measure for `O=C(O)CCn1cc(/C=C2\SC(=S)NC2=O)c(-c2ccccc2)n1`: 21.8%. Regarding `CCCC(C(=O)O)n1c(O)c(C=C2N=c3ccccc3=N2)sc1=S` (centres unmarked), the “hERG current change (%, negative = inhibition) at 10uM” value worked out at 6.16%. For `Cl.O=C(c1cc2c(s1)CCCC2)N1CCN(Cc2ccc3c(c2)OCO3)CC1`, the “hERG current change (%, negative = inhibition) at 10uM” value is listed as -54.2%. For the compound `CCOC(=O)N1CCN(C(=O)c2ccc(CNS(=O)(=O)c3ccc(OC)cc3)cc2)CC1`, the “hERG current change (%, negative = inhibition) at 10uM” value is reported as -4.84%.

Take `O=C(COC(=O)c1cc(Cl)ccc1[N+](=O)[O-])NCc1ccc(Cl)cc1Cl`: the “hERG current change (%, negative = inhibition) at 10uM” value worked out at -11.8%.

With `COc1ccc(N(CC(=O)NCc2ccccc2Cl)S(=O)(=O)c2c(C)n[nH]c2C)cc1`, the “hERG current change (%, negative = inhibition) at 10uM” value was 2.87%. Regarding `O=C(CN1C(=O)C2CC=CCC2C1=O)NCC(=O)Nc1ccc(F)c(F)c1F` (centres unmarked), the “hERG current change (%, negative = inhibition) at 10uM” value is given as 7.55%. In the case of `CCC1CCCCN1CCCNC(=O)C1CCC(CNS(=O)(=O)c2c(C)cc(C)cc2C)CC1` (centres unmarked), the “hERG current change (%, negative = inhibition) at 10uM” value was -68.3%.

With `CC(=O)Nc1ccc(N/C(N)=N/c2nc(C)cc(C)n2)cc1`, the “hERG current change (%, negative = inhibition) at 10uM” value was 14%. The same measure for `Cc1ccc2c(c1)-c1c(cnn1CC(=O)N(Cc1ccco1)C1CCCCC1)CO2`: -13%; for `Cn1nnnc1Sc1ncnc2scc(-c3ccccc3Br)c12`: -4.66%. The same measure for `O=C(Cn1c(=O)n(CC2CCCO2)c(=O)c2ccccc21)N1CCN(c2ccccc2)CC1` (centres unmarked): -21.8%.

Regarding `O=C(COc1ccc2ccc(=O)oc2c1)NC1CCN(Cc2ccccc2)CC1`, the “hERG current change (%, negative = inhibition) at 10uM” value is -55.2%. Take `c1ccc2c(c1)Cc1ccccc1O2`: the “hERG current change (%, negative = inhibition) at 10uM” value was 14.7%. The same measure for `Cc1ccc(CNC(=O)c2ccc(Cl)c(S(=O)(=O)N3CCCCC3)c2)cc1`: -27.3%. The same measure for `CCN1CCN(CCCNC(=O)c2cc3c(=O)oc4ccc(C)cc4c3s2)CC1`: -19.1%. The same measure for `O=C(NCc1ccccc1Cl)C1CCCN(c2ncnc3c2nc2n3CCCCC2)C1` (centres unmarked): -60.8%; for `COC1(OC)N=C(N)C2(C#N)C(c3ccc(C)cc3)C12C#N` (centres unmarked): 10.1%; for `O=C(CN1CCN(C(C(=O)Nc2ccc(Cl)cc2C(F)(F)F)c2ccccc2)CC1)NC1CC1` (centres unmarked): -70.2%. In the case of `Cc1cc2nc3c(nc2cc1C)CCCC3`, the “hERG current change (%, negative = inhibition) at 10uM” value is recorded as 15.9%.

As to `COc1ccc(CN2CCN(S(=O)(=O)c3ccccc3)CC2)c(OC)c1.O=C(O)C(=O)O`, the “hERG current change (%, negative = inhibition) at 10uM” value was -63.5%. For `O=C(Nc1nc2ccc(Cl)cc2s1)[C@@H]1CCCN1C(=O)c1cccs1` the value was 3.87%; for `Cc1cccc(NC(=O)COc2coc(CN3CCN(c4ccccc4)CC3)cc2=O)c1`, -7.9%; for `COCCNC(=O)c1cc(S(=O)(=O)N2CCCCC2)ccc1N1CCOCC1`, 1.23%.

For the compound `CCOC(=O)c1c(C)oc2cc(Br)c(O)c(Br)c12`, the “hERG current change (%, negative = inhibition) at 10uM” value is on record as 8.34%. The same measure for `COc1ccc(OC)c(S(=O)(=O)N2CCC(C(=O)N3CCN(c4ccc(F)cc4)CC3)CC2)c1`: -78%; for `O=C(c1ccc(F)cc1)N1CCC(n2nnc3ccccc32)CC1`: -33.3%; for `Cc1oc(-c2ccccc2F)nc1CS(=O)(=O)CC(=O)N1CCc2ccccc21`: 12.4%. Take `O=S(=O)(c1ccccc1)c1cnn(-c2ccccc2)c1-c1ccc(F)cc1`: the “hERG current change (%, negative = inhibition) at 10uM” value came to -0.19%. For `CCO[C@@H]1OC(C(=O)Nc2ccccc2)=C[C@H](c2coc3ccccc3c2=O)[C@H]1CCCO` the value was -50.9%. For `O=C(NCCc1c[nH]c2ccccc12)/C(=C\c1cccnc1)NC(=O)c1cccs1`, the “hERG current change (%, negative = inhibition) at 10uM” value came to -17%. Turning to `O=C(NCc1ccccc1)c1ccc(N2CCC3(CC2)CC(c2ccc(Cl)cc2)=NO3)c([N+](=O)[O-])c1`, the “hERG current change (%, negative = inhibition) at 10uM” value was 11.6%. The same measure for `O=S(=O)(c1ccc(Cl)cc1)N1CCN(C2CCCCCC2)CC1`: -17.3%; for `COc1ccc2c(C)c(CC(=O)N3C[C@H]4C[C@@H](C3)c3cccc(=O)n3C4)c(=O)oc2c1`: -32.4%; for `Cc1ccc(Nc2ncc3c(n2)CC(C)(C)CC3=O)cc1`: -10%. For `Cc1ccc(CSCC(=O)N(C)CC(=O)Nc2c(Cl)cccc2Cl)cc1` the value was -9.07%; for `N#CCCn1cc(C(=O)Nc2ccc([N+](=O)[O-])cc2)c(-c2ccc3c(c2)OCCO3)n1`, -72.8%. For `N#CCSc1nc2ccccc2c(=O)n1CCCC(=O)NCc1ccco1` the value was -33.7%; for `CN(CC(=O)N1CCN(c2ccccn2)CC1)S(=O)(=O)c1ccccc1`, -12.8%.

With `CCn1c(NC(=O)C2CCCCC2)nc2ccccc21`, the “hERG current change (%, negative = inhibition) at 10uM” value is recorded as 8.36%. The same measure for `CCC(C(=O)N1CCN(c2ccccn2)CC1)n1nc(C)n2c(cc3occc32)c1=O` (centres unmarked): -5.95%. For `COc1ccc(N2CCN(C(=O)c3ccc(-n4nc(C)cc4C)cc3)CC2)cc1`, the “hERG current change (%, negative = inhibition) at 10uM” value was -19.4%.
